The nature of assay [1]: Quantitative High-Throughput drug screen in 47 multiple myeloma cell lines against the NCATS MIPE library collection: KMS20_JCRB cell viability assay (AID 1918973).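 Also: 100% = DMSO only wells and 0% = media only wells; nearly all actives have a fitted effect of over 45% in size.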 A digest of the protocol:
(§1)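 qHTS of the MIPE 4.0 collection: 500 myeloma cells/well, 48 h drug exposure at 37C in 5% CO2, then CellTiter-Glo for 5 min at room temperature before luminescence reading.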

Assay [2] is described as follows: Quantitative High-Throughput drug screen in 47 multiple myeloma cell lines against the NCATS MIPE library collection: KMS26_JCRB cell viability assay (AID 1918975). Also: nearly all actives have a fitted effect of over 45% in size. Also: potency is read from the fitted curve at half-maximal effect. A digest of the protocol: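 Inhibition of cell viability is measured here. Each line was plated at 500 cells per well, treated with MIPE 4.0 drugs, kept 48 hours at 37C, then assayed for ATP content by CellTiter-Glo luminescence.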

A short description of assay [3]: Quantitative High-Throughput drug screen in 47 multiple myeloma cell lines against the NCATS MIPE library collection: MMM1_PLB cell viability assay (AID 1918976). Also: potency is read from the fitted curve at half-maximal effect; nearly all actives have a fitted effect of over 35% in size. A digest of the protocol: (§2)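 Readout: median RLU from CellTiter-Glo after 5 min at room temperature. Preceding step was 48 h drug treatment of 500 cells/well at 37 °C, 5% CO2, with DMSO-only and media-only control wells.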

Assay [4] in a line: Quantitative High-Throughput drug screen in 47 multiple myeloma cell lines against the NCATS MIPE library collection: MOLP8_DSMZ cell viability assay (AID 1918977). Also: nearly all actives have a fitted effect of over 45% in size. Also: potency is read from the fitted curve at half-maximal effect. A digest of the protocol: as §2
A short description of assay [5]: Quantitative High-Throughput drug screen in 47 multiple myeloma cell lines against the NCATS MIPE library collection: OCIMY1_PLB cell viability assay (AID 1918979).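 Also: 100% = DMSO-only wells and 0% = cell-free media-only wells; nearly all actives have a fitted effect of over 35% in size.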 A digest of the protocol:
as §2

A short description of assay [6]: Quantitative High-Throughput drug screen in 47 multiple myeloma cell lines against the NCATS MIPE library collection: LP1_DSMZ cell viability assay (AID 1918982). Also: nearly all actives have a fitted effect of over 35% in size. A digest of the protocol: as §2
The nature of assay [7]: Quantitative High-Throughput drug screen in 47 multiple myeloma cell lines against the NCATS MIPE library collection: KMS28PE_JCRB cell viability assay (AID 1918983). Also: nearly all actives have a fitted effect of over 35% in size. Also: potency is read from the fitted curve at half-maximal effect. A digest of the protocol: as §2
A short description of assay [8]: Quantitative High-Throughput drug screen in 47 multiple myeloma cell lines against the NCATS MIPE library collection: OCIMY7_PLB cell viability assay (AID 1918987). Also: nearly all actives have a fitted effect of over 65% in size. Also: potency is read from the fitted curve at half-maximal effect. Summed up:
as §2

Assay [9] can be described thus: Quantitative High-Throughput drug screen in 47 multiple myeloma cell lines against the NCATS MIPE library collection: XG6_PLB cell viability assay (AID 1919865). Also: nearly all actives have a fitted effect of over 40% in size. Also: potency is read from the fitted curve at half-maximal effect. Summed up: as §2
A short description of assay [10]: Quantitative High-Throughput drug screen in 47 multiple myeloma cell lines against the NCATS MIPE library collection: NCIH929_DSMZ cell viability assay (AID 1918978). Also: nearly all actives have a fitted effect of over 35% in size. Also: potency is read from the fitted curve at half-maximal effect. A digest of the protocol:
as §2

A short description of assay [11]: Quantitative High-Throughput drug screen in 47 multiple myeloma cell lines against the NCATS MIPE library collection: L363_DSMZ cell viability assay (AID 1918984). Also: nearly all actives have a fitted effect of over 40% in size. Also: potency is read from the fitted curve at half-maximal effect. Summed up:
as §2

Assay [12] in a line: Quantitative High-Throughput drug screen in 47 multiple myeloma cell lines against the NCATS MIPE library collection: OCIMY5_PLB cell viability assay (AID 1918988). Also: nearly all actives have a fitted effect of over 65% in size. Also: potency is read from the fitted curve at half-maximal effect. A digest of the protocol:
as §2

Assay [13] can be described thus: Quantitative High-Throughput drug screen in 47 multiple myeloma cell lines against the NCATS MIPE library collection: SKMM1_PLB cell viability assay (AID 1919863). Also: nearly all actives have a fitted effect of over 35% in size. Also: potency is read from the fitted curve at half-maximal effect. The note with it: SKMM1 myeloma viability, CellTiter-Glo ATP, 48 h; viability: hits give low values. A digest of the protocol: as §2
(In ATP-based viability assays light output follows the ATP content of the culture.)

A short description of assay [14]: Quantitative High-Throughput drug screen in 47 multiple myeloma cell lines against the NCATS MIPE library collection: U266_ATCC cell viability assay (AID 1919864). Also: nearly all actives have a fitted effect of over 35% in size. Also: potency is read from the fitted curve at half-maximal effect. A digest of the protocol:
as §2

Assay [15] is described as follows: Quantitative High-Throughput drug screen in 47 multiple myeloma cell lines against the NCATS MIPE library collection: MM1S_ATCC cell viability assay (AID 1918980). Also: nearly all actives have a fitted effect of over 45% in size. Also: potency is read from the fitted curve at half-maximal effect. A digest of the protocol: as §2
Assay [16] is described as follows: Quantitative High-Throughput drug screen in 47 multiple myeloma cell lines against the NCATS MIPE library collection: KMS34_JCRB cell viability assay (AID 1918985). Also: nearly all actives have a fitted effect of over 40% in size. Also: potency is read from the fitted curve at half-maximal effect. Summed up:
as §2

The nature of assay [17]: Quantitative High-Throughput drug screen in 47 multiple myeloma cell lines against the NCATS MIPE library collection: MM1R_ATCC cell viability assay (AID 1918981). Also: nearly all actives have a fitted effect of over 35% in size. Also: potency is read from the fitted curve at half-maximal effect. Summed up:
as §2

Assay [18] is described as follows: Quantitative High-Throughput drug screen in 47 multiple myeloma cell lines against the NCATS MIPE library collection: OPM1_PLB cell viability assay (AID 1918989).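 Also: 100% = DMSO-only wells and 0% = media-only wells; nearly all actives have a fitted effect of over 40% in size.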 A digest of the protocol: as §2
Assay [19] can be described thus: Quantitative High-Throughput drug screen in 47 multiple myeloma cell lines against the NCATS MIPE library collection: KMS21BM_JCRB cell viability assay (AID 1918974). Particulars: ATP luminescence, 48 h; viability: at 45.8 µM (top of the series). A digest of the protocol: as §1

The values that follow come from PubChem BioAssay (NCATS).

Results filed as inconclusive are left out. Active and inactive are the calls of the source. Calls follow the shape of the dose curve; as a rule, active = well fitted curve in the direction sought with a large enough effect; inconclusive = small, poorly fitted or top-dose-only effect, or another doubt; inactive = no such curve, though single readings can be large; an effect the other way counts as inactive or inconclusive.

Turning to `CCN(CC)C(=O)c1ccc(C2=CC3(CCNCC3)Oc3cccc(O)c32)cc1`, the Potency entry in assay [1], in assay [2], in assay [4], in assay [5], in assay [6] and in assay [7] was “inactive” in each case. Further, the Potency entry in assay [8] and in assay [9] was “inactive” each time. Moreover, in assay [3], the Potency was 10.5 µM (active).

For the molecule `CC[C@H]1C=CC=CC[C@@H](C)[C@H](O)[C@@](C)(O)C(=O)[C@@H](C)[C@H](O)[C@@H](C)C(=O)[C@@H](C)[C@H](O)[C@@H](C)C=CC(=O)O[C@@H]2[C@@H](C)[C@H](CC1)O[C@]1(CC[C@H](C)[C@H](C[C@@H](C)O)O1)[C@H]2C`, the Potency in [2] is 10.5 µM (active); in [3], 0.0059 µM (active); in assay [10], 0.0296 µM (active); in [7], 20.9 µM (active); in [11], 0.001 µM (active); in assay [8], 0.001 µM (active). The Potency in assay [12] is 0.0017 µM (active); in assay [13] it was 20.9 µM (active); in assay [14] it was 20.9 µM (active).

As to `C[C@]12CC[C@@H]3[C@@H](CCC4=CC(=O)CC[C@@H]43)[C@@H]1CC[C@@H]2OC(=O)CCc1ccccc1`, the Potency result in [5], in [15] and in [14] was “inactive” throughout.

As to `C#C[C@]1(O)C=C[C@@H]2[C@@H]3CCC4=CC(=O)CC[C@@H]4[C@H]3CC[C@@]21CC`, the Potency entry in assay [2], in assay [4], in [10], in [5], in assay [15] and in assay [6] was “inactive” throughout. The Potency entry in assay [7] and in [16] was “inactive” in each case.

As to `CC(=O)O[C@@]12CO[C@H]1C[C@H](O)[C@@]1(C)C(=O)[C@H](O)C3=C(C)[C@@H](O)C[C@@](O)([C@@H](OC(=O)c4ccccc4)[C@@H]21)C3(C)C`, the Potency entry in assay [2] and in assay [14] was “inactive” each time. Besides, the Potency is 2.96 µM (active) in assay [4]; 10.5 µM (active) in [15]; 7.43 µM (active) in assay [17]; 2.64 µM (active) in assay [7]; 3.72 µM (active) in assay [16]; 2.09 µM (active) in assay [8]. Moreover, the Potency is 1.48 µM (active) in assay [12] and 0.418 µM (active) in assay [9].

Take `CC(=O)OCC1=C(C(=O)O)N2C(=O)[C@@H](N)[C@@H]2SC1`: the Potency entry in [4], in assay [10], in assay [5], in assay [7], in [14] and in assay [9] was “inactive” throughout. The viability in assay [13] is 121% (inactive).

As for `C[C@](O)(COc1ccc(C#N)cc1)C(=O)Nc1ccc(C#N)c(C(F)(F)F)c1`, the Potency result in assay [5], in [6], in assay [16] and in assay [14] was “inactive” each time. Also, the Potency in assay [8] was 26.4 µM (active).

Regarding `O=C(Oc1ccc([N+](=O)[O-])cc1)N1CCN(Cc2cccc(Oc3ccccc3)c2)CC1`, the Potency entry in assay [4], in [17], in assay [6], in [7], in assay [16] and in assay [12] was “inactive” in each case. Also, the Potency result in [18] is “inactive”. Besides, the Potency in assay [15] is 11.8 µM (active); in assay [14], 14.8 µM (active); in assay [9], 23.5 µM (active).

With `C[C@]12CC[C@H]3[C@@H](CCC4=CC(=O)CC[C@@]43C)[C@H]1CC[C@H]2O`, the Potency entry in [4], in assay [15], in [17], in [7], in assay [16] and in [8] was “inactive” in each case. For the same molecule, in assay [9], the Potency result was “inactive”.

For `c1cc2c(cc1[C@H]1OC[C@H]3[C@H]1CO[C@H]3c1ccc3c(c1)OCO3)OCO2`, the Potency entry in assay [4], in [17] and in assay [7] was “inactive” throughout. In addition, the Potency in assay [9] was 26.4 µM (active).

Regarding `CC(C)(C)[C@]1(O)C[C@@H]2OC(=O)C[C@@]23C(=O)O[C@@H]2OC(=O)[C@H](O)C213` (some centres undefined), the Potency entry in [4], in [5], in [15], in assay [17], in assay [6] and in assay [7] was “inactive” in each case. Further, the Potency entry in assay [16], in [12], in assay [14] and in [9] was “inactive” in each case.

For the molecule `CN[C@@H]1Cc2cccc3[nH]c(=O)n(c23)C1`, the Potency entry in [2], in assay [5], in [17], in assay [7], in assay [18] and in [14] was “inactive” each time. Moreover, the Potency is 5.26 µM (active) in assay [3] and 20.9 µM (active) in [12].

As for `C[C@H]1CCCC=CC2C[C@H](O)C[C@@H]2[C@H](O)C=CC(=O)O1` (some centres undefined), the Potency result in assay [2], in assay [4], in assay [10], in [5], in assay [15] and in assay [17] was “inactive” in each case. The Potency entry in assay [6], in [11], in assay [16], in [8], in assay [12] and in [18] was “inactive” in each case. For the same molecule, the Potency result in assay [14] and in [9] was “inactive” each time.

For `CC(=O)N(C)c1cccc(-c2ccnc3c(C(=O)c4cccs4)cnn23)c1`, the Potency entry in [19], in assay [2], in [4], in assay [5], in assay [6] and in assay [7] was “inactive” throughout. Also, the Potency result in assay [11] and in assay [9] was “inactive” throughout. Moreover, the Potency in assay [3] is 2.96 µM (active). Further, in assay [13], the viability is 119% (inactive).

As usually defined, the viability is a read-out of living cells in per cent, often relative to untreated cells.
